From PubChem BioAssay AID624273 (Broad Institute, 2012)
Screen size: about 1,000 compounds; about 230 (23%) were called active. Roughly 1% stayed inconclusive and do not appear here. Some of the results follow. Results with a measured potency or affinity are listed apart. Values without a mark were called inactive. How the calls were made is not given here.

Biological target: Long-chain-fatty-acid--AMP ligase FadD28 (Mycobacterium tuberculosis (strain ATCC 25618 / H37Rv)) (UniProt P9WQ59)
Experiment: inhibitors of FadD28 bisubstrate probe binding, dose response, biochemical, fluorescence polarization, cherry-pick (AID 624273)
Settings: series mostly up to 50 µM; activity change, negative = inhibition: at the top concentration

Sequence of Long-chain-fatty-acid--AMP ligase FadD28 (Mycobacterium tuberculosis (strain ATCC 25618 / H37Rv)) (P9WQ59 whole entry, looked up): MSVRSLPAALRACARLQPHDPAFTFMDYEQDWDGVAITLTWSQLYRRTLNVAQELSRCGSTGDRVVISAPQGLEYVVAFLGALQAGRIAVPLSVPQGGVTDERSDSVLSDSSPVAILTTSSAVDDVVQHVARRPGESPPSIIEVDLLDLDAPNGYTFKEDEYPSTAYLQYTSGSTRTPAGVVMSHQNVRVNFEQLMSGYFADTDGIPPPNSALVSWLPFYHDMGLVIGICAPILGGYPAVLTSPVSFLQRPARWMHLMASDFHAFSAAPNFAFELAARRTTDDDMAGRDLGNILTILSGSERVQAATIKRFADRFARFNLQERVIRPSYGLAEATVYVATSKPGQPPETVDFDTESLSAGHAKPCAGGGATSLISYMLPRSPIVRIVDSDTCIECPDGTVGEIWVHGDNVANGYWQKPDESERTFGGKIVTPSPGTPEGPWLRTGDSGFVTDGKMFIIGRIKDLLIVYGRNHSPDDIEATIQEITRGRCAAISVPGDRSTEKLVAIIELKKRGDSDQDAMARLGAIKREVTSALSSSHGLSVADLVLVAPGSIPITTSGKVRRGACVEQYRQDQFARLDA

Row | SMILES | activity change, negative = inhibition [%]
1 | COc1ccc(C)cc1NC(=O)CSc1nnc(-c2ccc(Br)cc2)o1 | -0.706
2 | CCc1cccc(NC(=O)COC(=O)/C=C/c2cccs2)c1 | 2.6
3 | COc1ccc(C(=O)c2ccsc2N)cc1 | -3.79
4 | Cc1ccc(OCCCN2CCOCC2)cc1 | -0.236
5 | Cc1ccc(S(=O)(=O)/N=C2\C=C(Nc3ccc(O)cc3)C(=O)c3ccccc32)cc1 | -11.4
6 | O=C(COC(=O)c1ccc(NS(=O)(=O)c2cccs2)cc1O)Nc1nc2ccccc2s1 | -4.46
7 | O=C(CSc1nnc(Cc2ccccc2)n1-c1ccccc1)NNC(=O)Cc1ccccc1 | -1.66
8 | O=C(COC(=O)c1cc(S(=O)(=O)Nc2ccccc2Cl)ccc1O)Nc1nc2ccccc2s1 | -2.04
9 | CCc1nnc(NC(=O)CSc2ncnc3c2oc2ccccc23)s1 | -2.91
10 | O=C(NCC(c1cccs1)N1CCOCC1)c1cc2ccccc2oc1=O (stereo unspecified) | -4.79
11 | O=c1c2c3c(sc2nc2n1CCC2)CCCC3 | -5.38
12 | CCc1cccc2c(C(=O)CN3C(=O)NC(C)(c4cccc5ccccc45)C3=O)c[nH]c12 (stereo unspecified) | -14.2
13 | CC(C)C(NC(=O)c1ccc2c(c1)OCO2)C(=O)N/N=C/c1cccs1 (stereo unspecified) | -4.73
14 | NC(Cc1ccc(C(F)(F)F)cc1)c1csc(NC(=O)Nc2ccccc2)n1 (stereo unspecified) | -13.6
15 | CN=c1scc(-c2ccco2)n1/N=C/c1ccc(O)c(O)c1 | -3.77
16 | CCN=c1scc(-c2ccco2)n1/N=C/c1ccc(OC)c(O)c1 | -1.88

Row | SMILES | activity change, negative = inhibition [%]
17 | Oc1ccc(/C=N/N(Cc2ccccc2)c2ccccc2)c(O)c1O | -9.42
18 | Oc1ccccc1/C=N/n1c2ccccc2c2ccccc21 | -3.98
19 | CCOC(=O)c1c(-c2ccc(C)s2)csc1NC(=O)c1cccs1 | -5.93
20 | CCOc1ccccc1NC(=O)CSc1nnc(-c2ccncc2)o1 | -7.28
21 | CCOc1ccc(C(=O)Nc2cc(-c3nc4ccccc4[nH]3)ccc2C)cc1[N+](=O)[O-] | -2.24
22 | CC(C)NCC(=O)Nc1c2c(nc3ccccc13)CCC2 | 2.17
23 | O=c1[nH]nc(-c2ccccc2)cc1-c1ccccc1 | -2.33
24 | COc1ccccc1CN1CCCC(C(=O)N2CCCCC2)C1 (stereo unspecified) | -3.04
25 | COc1cccc(/C=N/Nc2nc(C)cc(=O)[nH]2)c1OC | -8.26
26 | CCOC(=O)C1=C(C)NC(C)=C(C(=O)OCC)C1c1sccc1C | -4.22
27 | COc1cccc(CN(C)C(=S)Nc2ccc(C)c(C)c2)c1 | -8.65
28 | CCOc1ccc(-n2c(=O)c3sccc3n(CC(=O)Nc3cccc(OC)c3)c2=O)cc1 | -5.66
29 | Nc1ccc(NC(=O)NC2CCCCC2)cc1[N+](=O)[O-] | -4.53
30 | O=C(Nc1cccc(F)c1)NC1CCCCCCC1 | -9.32
31 | N=c1n(Cc2ccccc2)c2ccccc2n1CC(O)c1ccco1 (stereo unspecified) | -1.34
